“And” between values parts separate entries of the source, which are not always exact repeats. Equal values may be shown once. In all, about 360,000 compounds went through this assay and about 11,000 (3.1%) were called active. About 4% were inconclusive and are not listed. The sample holds actives, similar compounds and a random draw of the others, so the mix is not that of the screen. Calls follow the shape of the dose curve; as a rule, active = well fitted inhibition curve with a large enough effect; inconclusive = small, poorly fitted or top-dose-only effect; inactive = no such curve, though single readings can be large or run the other way.
Target: Schistosoma mansoni thioredoxin glutathione reductase (TGR) (UniProt Q962Y6)
Assay: qHTS Assay for the Inhibitors of Schistosoma Mansoni Peroxiredoxins; also: nearly all actives have a fitted effect of over 60% in size
Conditions: purified TGR, DTNB reduction, TNB absorbance 405 nm; series mostly up to 114 µM; activity change, negative = inhibition: at the top concentration
How it was run: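 First, TGR (20 nM dispensed) and NADPH were mixed with compound. Second, a 15 min room-temperature incubation followed. Third, further NADPH and then DTNB were added to start the reaction. Finally, TNB absorbance was monitored kinetically.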
% is scaled to controls: 0 for no effect and ±100 for the full control effect; potency is read from the fitted curve at half-maximal effect.

Compound | activity change, negative = inhibition | Potency
Cc1ccc(NC(=O)CSc2nc3c(c(=O)[nH]2)CN(Cc2ccc4c(c2)OCO4)CC3)cc1C | 0.576% (inactive) | –
N#CC1=C(N)C(C#N)(C#N)[C@H](c2ccsc2)[C@H]2COCC=C12 | – | 12.6 µM (active)
COc1ccc(N2CCN(S(=O)(=O)c3ccc4c(c3)NC(=O)C(C)C(=O)N4)CC2)cc1 (stereo not given) | -0.727% (inactive) | –
CNC(=O)C1CCN(S(=O)(=O)c2c(C)noc2/C=C/c2cccc(C)c2)CC1 | -13.8% (inactive) | –
Cc1cc(C)cc(OC(C)C(=O)Nc2nc3c(s2)CCCC3)c1 (stereo not given) | 5.35% (inactive) | –
Cc1ccc(NC2=C(c3ccc(C(F)(F)F)cc3)C(=O)c3ccccc32)cc1F | 1.74% (inactive) | –
Cc1ccc(Cn2cc(CCC(=O)NCc3ccc(OC(C)C)cc3)c3ccccc32)cc1 | 11.8% (inactive) | –
O=Cc1c(N2CCN(c3cccc(Cl)c3)CC2)nc2ccccn2c1=O | 3.7% (inactive) | –
COc1ccc(C2C(=O)N(C3CCCCCC3)CC(=O)N2CCc2ccc(Cl)cc2)cc1OC (stereo not given) | 8.56% (inactive) | –
Cc1ccc(-c2nnc(SCC(=O)NCc3ccccc3)nc2-c2ccc(C)cc2)cc1 | 0.946% (inactive) | –
COc1ccc(OCCCn2cccc2/C=C2/C(=N)N3OC(C)=CC3=NC2=O)cc1 | 6.24% (inactive) | –
NC(=O)c1c(Nc2nc3c(F)cccc3s2)sc2c1CCCC2 | – | 39.8 µM (active)
CCN1CCC(N(Cc2ccc(F)cc2)C(=O)Nc2cc(C)ccc2C)CC1 | 5.4% (inactive) | –
N#Cc1nc(/C=C/c2ccc(F)cc2)oc1NC1CCCCC1 | -2.25% (inactive) | –
COc1ccc2oc(-c3cccc(NC(=O)CSc4ccc(Cl)cc4)c3)nc2c1 | 3.2% (inactive) | –
O=C(NC1(C(F)(F)F)N=C(c2ccccc2)N(C2CCCCC2)C1=O)c1ccccc1F (stereo not given) | -12.4% (inactive) | –
Cc1ccc(C(=O)N2c3ncnn3C3(CCCCC3)[C@@H]3CCCC[C@@H]32)cc1 | -0.658% (inactive) | –
CCN(CC(=O)Nc1ccc(C)c(S(=O)(=O)N(C)C)c1)Cc1ccccc1 | -15.6% (inactive) | –
CCC1CCCCN1C(=S)Nc1ccc(C(C)=O)cc1 (stereo not given) | -6.57% (inactive) | –
O=C(c1ccc(Br)cc1)N(Cc1cccs1)c1ccc(F)cc1 | -2.63% (inactive) | –
Cc1ccc(-c2csc(NC3OC(=O)c4ccccc43)n2)cc1 (stereo not given) | – | 28.2 µM (active)
CCOCCCNC(=O)c1c(NC(=O)c2nc(SC)ncc2Cl)sc2c1CCCC2 | 4.43% (inactive) | –
CC1CCCN(c2csc3ccc(F)cc3c2=O)C1 (stereo not given) | -10.8% (inactive) | –
C=CCN(N=Nc1cccc([N+](=O)[O-])c1)c1cccc([N+](=O)[O-])c1 | – | 20 µM (active)
Cc1cc(NC(=O)CSc2nnnn2-c2ccc(F)cc2)no1 | 7.99% (inactive) | –

Compound | activity change, negative = inhibition | Potency
O=C(NCc1ccc2c(c1)CCN2C(=O)c1ccccc1)c1ccccc1 | 2.49% (inactive) | –
Brc1cc(/C=N/n2cnnc2)oc1Br | -8.99% (inactive) | –
Cc1ccc(S(=O)(=O)N(CC(=O)Nc2ccc(Cl)cc2Cl)c2ccccc2C)cc1 | 3.93% (inactive) | –
CCCNC(=O)C1CCN(c2nc3ccc(C)cc3[nH]2)CC1 | 13.9% (inactive) | –
Cc1cccc(-n2c(O)c(C=Nc3ccccc3N)c(=O)[nH]c2=O)c1 | -31.6% (inactive) | –
CCOC(=O)COc1nc(C)cc(C(F)(F)F)c1C#N | 18% (inactive) | –
CC(C)(C)c1ccc(S(=O)(=O)Nc2ccc(O)c(Sc3nc4ccccc4s3)c2)cc1 | 1.84% (inactive) | –
CC(=O)N1CCCc2cc(S(=O)(=O)N3CCC(C(=O)NCc4ccc(F)cc4)CC3)ccc21 | 1.32% (inactive) | –
COC(=O)C(NC(C)=O)(Nc1nc2c(s1)CCCC2)C(F)(F)F (stereo not given) | – | 50.1 µM (active)
CCCc1nn2c(=O)cc(COC(=O)c3ccc(NC(=O)COc4ccc(F)cc4)cc3)nc2s1 | 2.97% (inactive) | –
CCOC(=O)c1c(NC(=O)COc2cc(C)ccc2C(C)C)sc(C)c1C | -1.77% (inactive) | –
Cc1ccc(C(=O)Nc2cc3c(cc2N2CCCC2)n(C)c(=O)c(=O)n3C)cc1 | -11.3% (inactive) | –
Cc1ccc(CNC(=O)C2(C(F)(F)F)C/C(=C\Cc3ccccc3)CCCO2)o1 (stereo not given) | – | 20 µM (active)
C=CCOC(=O)C1=C[C@@H](c2ccccc2)C[C@@H](OCc2ccc(CO)cc2)O1 | -32% (inactive) | –
O=C(NCCS(=O)(=O)N1CCN(c2ccc(F)cc2)CC1)c1ccccc1Br | -2.24% (inactive) | –
CC(=O)c1ccc(NC(=O)c2nc(-c3ccc(C)cc3)n3c2CCCCC3)cc1 | -15.5% (inactive) | –
Cc1nnc(SCC(=O)NC2CCCC2)s1 | 4.15% (inactive) | –
Cc1ccc(-c2nn(-c3cccc(F)c3)cc2CNCCc2ccncc2)o1 | -22.6% (inactive) | –
CCOC(=O)N1CCN(CC(=O)c2ccc3c(c2)CCN3)CC1 | 0.36% (inactive) | –
Cc1ccc(C(=O)C(=S)N2CCOCC2)cc1 | -13.4% (inactive) | –
COc1ccc(CCN2C(=O)N(c3cccc(OC)c3)C(=O)C2CC(=O)Nc2ccccc2)cc1 (stereo not given) | 2.12% (inactive) | –
COc1cccc(CNC(=O)C2CCN(S(=O)(=O)c3ccc4c(ccn4C)c3)CC2)c1 | -1.19% (inactive) | –
Cc1ccccc1Nc1nn2c(=O)c3ccc(C(=O)NCCc4ccc(Cl)cc4)cc3nc2s1 | -12.3% (inactive) | –
Oc1ccc(N=Cc2c(O)ccc3ccccc23)cc1 | – | 28.2 µM (active)
Cc1cc(C)c2c(=O)[nH]c(SCC(=O)Nc3ccc(Br)cc3)nc2n1 | -17.4% (inactive) | –

Compound | activity change, negative = inhibition | Potency
Cc1ccc(NN=Nc2nc3c([nH]2)c(=O)n(C)c(=O)n3C)cc1 | – | 56.2 µM (active)
Clc1ccccc1CSc1nncn2c1cc1occc12 | -12.1% (inactive) | –
Clc1cc(-c2ccc(/C=N/n3cnnc3)o2)ccc1Br | -8.48% (inactive) | –
Cc1ccc(-c2onc(C)c2C)cc1S(=O)(=O)Nc1ccccn1 | -11.7% (inactive) | –
Cc1ccc(S(=O)(=O)N2CCC(C(=O)Nc3cc(C)ccc3C)CC2)cc1 | 21.4% (inactive) | –
Cc1ccc(C)c(N2C(=O)N(Cc3c(F)cccc3Cl)c3ccccc3S2(=O)=O)c1 | 12.1% (inactive) | –
O=c1cc(CO)oc(C(Nc2cccc([N+](=O)[O-])c2)c2ccccn2)c1O (stereo not given) | – | 50.1 µM (active)
COc1ccccc1-c1nnc(C2CCN(C(=O)c3ccc(Cl)cc3)CC2)o1 | 1.27% (inactive) | –
CCN(CC)c1ccc(C(=O)NNC(=O)CCc2nc3ccccc3c(=O)[nH]2)cc1 | 1.8% (inactive) | –
Cc1ccc(CCNC(=O)c2ccc(CS(=O)(=O)Cc3cccc(C)c3)o2)cc1 | -27.7% (inactive) | –
Cn1c(COc2ccccc2C(C)(C)C)nc2ccccc21 | -12.6% (inactive) | –
Cc1ccc(CN2CCCn3nc(C(=O)NCc4ccccc4Cl)cc3C2=O)cc1 | -1.22% (inactive) | –
CCOC(=O)c1c(NC(=O)c2cc(-c3ccc(Cl)cc3)on2)sc2c1CCCC2 | -7.21% (inactive) | –
CCCCNC(=O)c1cc(-c2ccc(Cl)c(Cl)c2)on1 | -1.93% (inactive) | –
Cc1n[nH]c(=O)c2c(NC(=O)CSc3ccccc3F)oc(C)c12 | -30.9% (inactive) | –
O=C(Nc1cc(C(F)(F)F)ccc1Cl)c1cc2nc(-c3ccc4c(c3)OCO4)cc(C(F)(F)F)n2n1 | 10% (inactive) | –
CC(OC(=O)CN1C(=O)COc2ccccc21)C(=O)NCc1ccc(F)cc1 (stereo not given) | 5.02% (inactive) | –
O=C(Cn1ncn2nc(-c3cccs3)cc2c1=O)NCc1cccc(Br)c1 | -14.1% (inactive) | –
CC(C)c1ccc(C2CC(=O)N3CN(C4CCCCC4)CSC3=C2C#N)cc1 (stereo not given) | – | 6.31 µM (active)
CCc1cc2c(cc3c(=O)n(CC(=O)NCc4cccc(Cl)c4)nc(CC)n32)s1 | 4.93% (inactive) | –
CCc1ccc2oc(-c3ccc(NC(=O)c4cc5ccccc5o4)cc3)nc2c1 | 5.27% (inactive) | –
CCCCCCC(=O)N(O)C1CC(=O)N(c2ccccc2)C1=O (stereo not given) | – | 0.282 µM (active)
COC(=O)c1ccc(NC(=O)c2cccc3c2C(=O)N(C2CCCCC2)C3)cc1 | 1.52% (inactive) | –
C=CCn1c(SCc2csc(C)n2)nc2scc(-c3ccc(C)o3)c2c1=O | – | 7.94 µM (active)
CC(C)c1ccc(NC(=O)C2CCN(c3nc(-c4ccc(C(C)C)cc4)no3)CC2)cc1 | 45% (inactive) | –

Compound | activity change, negative = inhibition | Potency
Cc1ccc(CNC(=O)c2ccc(CS(=O)Cc3cccc(Cl)c3)o2)cc1 (stereo not given) | – | 35.5 µM (active) and 25.1 µM (active)
COc1ccccc1OCC(=O)Nc1nnc2n1CCS2 | 5.09% (inactive) | –
CC(C)CC(=O)NCC(c1ccc2c(c1)OCO2)N1CCN(c2ccc(F)cc2)CC1 (stereo not given) | -0.444% (inactive) | –
CCOC(=O)C(NC(=O)CC(C)C)(Nc1sc2c(c1C(N)=O)CCCC2)C(F)(F)F (stereo not given) | -18.7% (inactive) | –
CN1C(=O)/C(=C/c2ccco2)SC1=Nc1cccc(C(=O)O)c1 | – | 14.1 µM (active)
CC1(C)Cc2ccccc2-c2[nH]c(=S)[nH]c(=O)c21 | -2.97% (inactive) | –
CCOc1ccccc1NC(=O)CN1CCN(S(=O)(=O)c2ccc(Br)cc2)CC1 | -1.12% (inactive) | –
CCOC(=O)c1ccccc1CN1C(=O)c2ccccc2S1(=O)=O | -0.286% (inactive) | –
Cc1cccc(OCCCC(=O)Nc2sc3c(c2C(N)=O)CCC(C)C3)c1 (stereo not given) | 0.261% (inactive) | –
Cc1cc(C)c(-c2n[nH]c3c2C(c2ccccc2F)N(CCO)C3=O)c(O)c1 (stereo not given) | 6.94% (inactive) | –
COc1ccccc1CCNC(=O)c1cccn1-c1nnc(N2CCCCC2)s1 | 5.45% (inactive) | –
O=C(Nc1ccc(CN2CCOCC2)cc1)c1cc(Cl)ccc1Cl | 1.25% (inactive) | –
CCCNC(=O)c1ccc(Cn2c(SCC(N)=O)nc3ccccc3c2=O)cc1 | 5.19% (inactive) | –
CCn1c(O)c(N=NC(=O)c2cccc(S(=O)(=O)N3CCCCC3)c2)c2ccccc21 | 3.59% (inactive) | –
CCOc1ccc(NC(=O)CCC(=O)N2CC(C)Oc3ccc(C)cc32)cc1 (stereo not given) | -1.11% (inactive) | –
CCOc1ccc(C2CC(=O)c3c([nH]c(C(=O)OCc4ccccc4)c3C)C2)cc1 (stereo not given) | 0.0883% (inactive) | –
N#C/C(=C\c1ccccc1F)c1nc2ccccc2c(=O)[nH]1 | 7.82% (inactive) | –
O=C(CSc1nnc(-c2ccco2)o1)NCC(=O)c1ccccc1 | – | 44.7 µM (active)
COc1ccc(CN2C(=O)C(C)S/C2=N/N=C/c2ccco2)cc1 (stereo not given) | 0% (inactive) | –
CCOc1ccc(CCNC(=O)CN(c2ccc(C)cc2)S(=O)(=O)N(C)C)cc1OCC | 5.27% (inactive) | –
Cc1ccc(Cl)cc1N1CCN(S(=O)(=O)c2cc3[nH]c(=O)c(=O)[nH]c3cc2C)CC1 | -8.22% (inactive) | –
O=C(COC(=O)c1cnc(Cl)c(Cl)c1)NCc1ccco1 | 7.2% (inactive) | –
COc1cccc(NC(=O)COC(=O)/C=C/c2ccco2)c1 | – | 31.6 µM (active)
Cc1[nH]c2ccccc2c1C(=O)CN1CCCC(C)C1 (stereo not given) | – | 25.1 µM (active)
CCN(CC(=O)Nc1ccc(Cl)c(S(=O)(=O)N(C)C)c1)Cc1nc2ccccc2c(=O)[nH]1 | – | 39.8 µM (active)
